Screening data as filed in PubChem BioAssay.
CYP2C19 act: activators of human cytochrome P450 2C19; P33261; recombinant CYP2C19, luciferin-H EGE luminescence; stronger effect = higher value; 0 = fully inhibited enzyme, 1 = untreated enzyme; activation factor at 5 µM; 96,000 tested, under 10 active; AID 1025;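 active = activation factor of at least 2 at 5 µM in the primary screen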;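 also: 0 = wells with 2.5 mM tranylcypromine and 1 = vehicle-only wells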
CYP2C9 inh: blocks human cytochrome P450 2C9; CYP2C9 Supersomes, luciferin-H conversion, luminescence; hit rate 20% among 96,000; inhibition, % at 5 µM;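 active = blocking of liver enzyme CYP2C9 beyond about 50% at 5 µM, limit read from the data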
CYP2C9 act: increases human cytochrome P450 2C9 activity; activation factor at 5 µM; hit rate 1.4% among 96,000; P11712; recombinant CYP2C9, luciferin-H conversion, luminescence; stronger effect = higher value; factor 1 = untreated enzyme, 0 = blocked;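 active = activation factor of 2 or more for CYP2C9 at a 5 µM dose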;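 also: 0 = sulfaphenazole-blocked wells and 1 = vehicle-only wells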
D1 mod: allosterically modulates the human D1 dopamine receptor | P21728 | HEK293 D1, CRE-luciferase, dopamine EC30 potentiation; actives deviate in either direction | B-score at 10 µM | hit rate 5.9% among 58,000 | AID 641;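 active = luminescence count or its row- and column-corrected plate score outside the 99.7% band of the plate's sample wells, on either side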
Target sequence (P21728 whole entry, looked up): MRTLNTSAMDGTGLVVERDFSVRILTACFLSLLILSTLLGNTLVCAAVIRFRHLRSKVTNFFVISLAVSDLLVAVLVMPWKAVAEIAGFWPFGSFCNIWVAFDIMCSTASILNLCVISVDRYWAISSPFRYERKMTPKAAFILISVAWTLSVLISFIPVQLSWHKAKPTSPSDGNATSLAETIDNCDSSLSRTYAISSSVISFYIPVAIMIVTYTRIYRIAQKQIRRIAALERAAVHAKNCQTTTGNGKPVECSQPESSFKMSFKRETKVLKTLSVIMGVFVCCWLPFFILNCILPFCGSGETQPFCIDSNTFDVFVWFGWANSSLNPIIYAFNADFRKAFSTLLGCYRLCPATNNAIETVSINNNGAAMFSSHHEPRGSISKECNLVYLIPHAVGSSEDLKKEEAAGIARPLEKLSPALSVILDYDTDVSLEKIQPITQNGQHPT
DAT uptake mod: human DAT dopamine uptake with cocaine, either direction; AID 449768; Q01959; hit rate 1.3% among 110,000; LLC-PK1 hDAT cells, [14C]-dopamine uptake with cocaine IC80; actives deviate in either direction; B-score at 10 µM;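 active = Z score or B-score, a plate-position-corrected score, falls beyond the plate's 99.7% confidence bounds, in either direction; inactive = both scores lie inside the 99.7% bounds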;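 also: scored against the spread of the other compound wells on the same plate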
CYP2C19 inhib: inhibitors of human CYP2C19 | CYP2C19 Supersomes, luciferin-H EGE luminescence, 30 min | AID 778 | inhibition, % at 5 µM | hit rate 21% among 96,000;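 active = CYP2C19 inhibition above a set limit at 5 µM in the primary screen, cut at about 50% in these data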;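 also: plate controls were negative control wells for no effect and 2.5 mM tranylcypromine positive control for full effect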
* = called active by the depositor. In the library only some 28% were active in any assay of this set; here they are far more common.

Results for CCOC(=O)c1ccccc1NC(=O)c1cccc(F)c1 ?
CYP2C19 act: 0.8; CYP2C9 inh: -11; CYP2C9 act: 1.1; DAT uptake mod: 0.33; CYP2C19 inhib: 19

Results for COc1ccc(C(=O)N2CCN(S(=O)(=O)c3ccccc3)CC2)c(OC)c1 ?
CYP2C19 act: 0.6; CYP2C9 inh: 32; CYP2C9 act: 0.7; D1 mod: -0.025; DAT uptake mod: -0.15; CYP2C19 inhib: 39

Results for Cc1ccc(NC(=O)CCN2CCN(C/C=C/c3ccccc3)CC2)cc1C ?
CYP2C19 act: 1; CYP2C9 inh: -119; CYP2C9 act: 2.2*; D1 mod: -0.064; CYP2C19 inhib: 2

Results for NC(=O)[C@H]1CC2(CC(c3cccc(NC(=O)[C@H]4CCC(=O)N4)c3)=NO2)CN1C(=O)c1cc([N+](=O)[O-])cc([N+](=O)[O-])c1 (stereo partly specified) ?
DAT uptake mod: -0.7

Results for COc1ccc(CNc2cccc(F)c2)cc1Br ?
CYP2C19 act: 0.8; CYP2C9 inh: 2; CYP2C9 act: 1; DAT uptake mod: -0.6; CYP2C19 inhib: 25

What do the screens show for `Cc1nn(C)c(C)c1S(=O)(=O)Nc1ccc2c(c1)OCO2`?
CYP2C19 act: 0.2; CYP2C9 inh: 4; CYP2C9 act: 1; D1 mod: -1; DAT uptake mod: -0.077; CYP2C19 inhib: 81*

Results for COc1ccc(OCCCSc2ncccn2)cc1 ?
CYP2C19 act: 0.4; CYP2C9 inh: 22; CYP2C9 act: 0.8; DAT uptake mod: 1.5; CYP2C19 inhib: 64*

Results for CCN(CC)S(=O)(=O)c1ccc(-c2nnc(SCc3nnc(-c4ccccc4)o3)o2)cc1 ?
CYP2C19 act: 0.5; CYP2C9 inh: 15; CYP2C9 act: 0.8; D1 mod: -0.47; DAT uptake mod: 0.15; CYP2C19 inhib: 46

What do the screens show for `COc1ccc(Cn2nnnc2C(c2ccccc2OC)N2CCC(C(N)=O)CC2)cc1` (stereo unspecified)?
CYP2C19 act: 0.8; CYP2C9 inh: 1; CYP2C9 act: 1; D1 mod: 0.64; DAT uptake mod: 1.1; CYP2C19 inhib: 22

Results for CSc1nsc(SCC(=O)Nc2ccc3c(c2)OCCO3)n1 ?
CYP2C19 act: 0.1; CYP2C9 inh: 82*; CYP2C9 act: 0.2; D1 mod: 0.77; DAT uptake mod: 0.44; CYP2C19 inhib: 88*

Results for COc1ccc(OCC(O)Cn2c(=N)n(Cc3ccccc3)c3ccccc32)cc1 (stereo unspecified) ?
CYP2C19 act: 0.5; CYP2C9 inh: 22; CYP2C9 act: 0.8; D1 mod: -3.1; DAT uptake mod: 0.62; CYP2C19 inhib: 49

How did COc1cccc(/C(O)=C2/C(=O)C(=O)N(CCCN(C)C)C2c2cccc(Cl)c2)c1 (stereo unspecified) do in these assays?
CYP2C19 act: 1.3; CYP2C9 inh: -17; CYP2C9 act: 1.2; D1 mod: 0.078; CYP2C19 inhib: -27

How did Cc1cc2cc(CN(Cc3ccc4c(c3)OCO4)Cc3nnnn3C3CCCC3)c(=O)[nH]c2cc1C do in these assays?
CYP2C19 act: 0.9; CYP2C9 inh: 0; CYP2C9 act: 1; DAT uptake mod: -1.4; CYP2C19 inhib: 5

How did Cc1ccc(C(=O)OCC(=O)Nc2ccccc2N2CCOCC2)cc1 do in these assays?
DAT uptake mod: 0.35

Results for CCOC(=O)c1sc(NC(=O)c2ccc3ncsc3c2)nc1C ?
CYP2C19 act: 1; CYP2C9 inh: -4; CYP2C9 act: 1; DAT uptake mod: -0.42; CYP2C19 inhib: -2

Results for OC(COc1ccc(C2C=CCC2)cc1)CN1CCCCC1 (stereo unspecified) ?
CYP2C19 act: 1.2; CYP2C9 inh: -12; CYP2C9 act: 1.1; D1 mod: -0.78; DAT uptake mod: 0.32; CYP2C19 inhib: -24

Results for Cn1cc(SCC(=O)Nc2ccc3c(c2)OCCO3)c2ccccc21 ?
CYP2C19 act: 0.4; CYP2C9 inh: 43; CYP2C9 act: 0.6; DAT uptake mod: -0.92; CYP2C19 inhib: 63*

How did CC12CC(NC(=O)N1c1cccc(C(=O)N3CCN(c4ccccc4)CC3)c1)c1ccccc1O2 (stereo unspecified) do in these assays?
CYP2C19 act: 0.4; CYP2C9 inh: 53*; CYP2C9 act: 0.5; DAT uptake mod: 0.8; CYP2C19 inhib: 58*

What do the screens show for `Cc1cc2c(=O)n(CC(=O)NCC(=O)N3CCN(Cc4ccccc4)CC3)cnc2s1`?
CYP2C19 act: 0.8; CYP2C9 inh: 52*; CYP2C9 act: 0.5; D1 mod: 0.7; DAT uptake mod: -0.013; CYP2C19 inhib: 17

Results for COC(=O)CSc1nnc(CNC(=O)Cc2ccccc2)n1C ?
CYP2C19 act: 1.1; CYP2C9 inh: -13; CYP2C9 act: 1.1; D1 mod: 0.3; DAT uptake mod: -0.014; CYP2C19 inhib: -14

How did Cc1cc(NC(=O)CN2CCOCC2)n(-c2nc3ccccc3s2)n1 do in these assays?
CYP2C19 act: 0.9; CYP2C9 inh: 40; CYP2C9 act: 0.6; DAT uptake mod: 0.0011; CYP2C19 inhib: 8

What do the screens show for `C1CCC(C23CC4CC(CC(C4)C2)C3)NC1` (stereo unspecified)?
DAT uptake mod: -0.2

Results for CS(=O)(=O)N1N=C(c2ccc(Br)cc2)CC1c1cccs1 (stereo unspecified) ?
CYP2C19 act: 0.1; CYP2C9 inh: 35; CYP2C9 act: 0.6; DAT uptake mod: -0.71; CYP2C19 inhib: 92*

How did Cc1sc2nc(C3CC3)nc(SCC(=O)NCc3ccco3)c2c1C do in these assays?
CYP2C19 act: 0.2; CYP2C9 inh: 32; CYP2C9 act: 0.7; D1 mod: 0.76; DAT uptake mod: -0.062; CYP2C19 inhib: 84*

How did CCC(=O)N1CCc2cc(S(=O)(=O)CCC(=O)NCCC3=CCCCC3)ccc21 do in these assays?
CYP2C19 act: 0.9; CYP2C9 inh: 53*; CYP2C9 act: 0.5; D1 mod: 0.34; DAT uptake mod: -0.031; CYP2C19 inhib: 13

What do the screens show for `Cc1ccc(C(=O)CCNc2cccc(Br)c2)o1`?
CYP2C19 act: 0.4; CYP2C9 inh: 16; CYP2C9 act: 0.8; D1 mod: 0.43; DAT uptake mod: -0.24; CYP2C19 inhib: 62*

What do the screens show for `COc1cccc(Nc2nc(NCCO)c3ccccc3n2)c1`?
CYP2C19 act: 0.5; CYP2C9 inh: 48; CYP2C9 act: 0.5; DAT uptake mod: -0.081; CYP2C19 inhib: 51*

Results for Cc1ccc2c(c1)nnn2C1CCN(CC(=O)NCCc2ccccc2)CC1 ?
CYP2C19 act: 0.5; CYP2C9 inh: 35; CYP2C9 act: 0.6; D1 mod: 1.8; DAT uptake mod: 1.3; CYP2C19 inhib: 52*

How did COc1ccc(-c2noc3c2-c2nc(-c4ccccc4Cl)sc2CC3)cc1 do in these assays?
DAT uptake mod: -0.27

How did CC1CN(C(=O)Nc2ccc3snnc3c2)c2ccccc21 (stereo unspecified) do in these assays?
CYP2C19 act: 0.3; CYP2C9 inh: 81*; CYP2C9 act: 0.2; D1 mod: -3.4; DAT uptake mod: 2.6*; CYP2C19 inhib: 71*
